Records with an inconclusive call do not appear. Calls of active or inactive are those of the source. Unless noted, calls come from the whole dose curve; as a rule, active = well fitted curve in the direction sought with a large enough effect in the repeat runs; inconclusive = weak or mixed curves; inactive = no such curve, though single readings can be large; an effect the other way counts as inactive or inconclusive. Where a SMILES comes first, the peptide text is derived from it. [ ]: non-standard residue; d: D form. pGlu = O=C1CC[C@@H](C(=O)O)N1
Experiments:
[1] = qHTS assay to identify small molecule antagonists of the vitamin D receptor (VDR) signaling pathway - cell viability counter screen (AID 743225); note: nearly all actives have a fitted effect of over 50% in size
How it was run: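 VDR-UAS-bla HEK 293T cells were plated and incubated 4 h at 37C, then dosed with compound plus 3 nM (final) 1-alpha,25-dihydroxyvitamin D3 for 16 h. After the 2 h beta-lactamase read, viability in the same wells was read as CellTiter-Glo luminescence after 30 min at room temperature.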

[2] = qHTS assay to identify small molecule agonists of the NFkB signaling pathway - cell viability counter screen (AID 1159515; calls by dose curve; note: series mostly up to about 61 µM; nearly all actives have a fitted effect of over 55% in size)
How it was run: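 NFkB-bla ME-180 cells, 2,000/well, were plated overnight at 37 C, 5% CO2, then exposed to compounds in DMSO for 5 hr. After the bla FRET read, CellTiter-Glo was added to the same wells; luminescence was read after 30 min at room temperature.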

[3] = qHTS assay to identify small molecule agonists of the endoplasmic reticulum stress response signaling pathway (AID 1159516; active = well fitted activation curve with a large enough effect in the signal ratio in the repeat runs, not every such curve was filed as active; the % refers to the signal ratio)
How it was run: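 CellSensor ESRE-bla HeLa cells, carrying a beta-lactamase reporter driven by the ER stress response element, were plated overnight and exposed to compounds for 5 hr at 37 C. Reporter activity was read as FRET substrate fluorescence after 2 hr at room temperature.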

[4] = qHTS assay to identify small molecule agonists of the endoplasmic reticulum stress response signaling pathway - cell viability counter screen (AID 1159517; calls by dose curve; note: series mostly up to about 61 µM; nearly all actives have a fitted effect of over 50% in size)
How it was run: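 Cells, HeLa ESRE-bla; density, 1,500/well; dosing, 5 hr at 37 C, 5% CO2; readout, CellTiter-Glo luminescence after 30 min RT.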

[5] = qHTS assay to identify small molecule antagonists of the retinoid-related orphan receptor gamma (ROR-gamma) signaling pathway - cell viability counter screen (AID 1159520); note: nearly all actives have a fitted effect of over 50% in size
How it was run: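 Cytotoxicity was read from cellular ATP (CellTiter-Glo luminescence) after 16 hr at 37 C with 1 uM doxycycline induction. The inducer was added 2 hr after compound transfer to Tet-on ROR gamma CHO cells.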

[6] = molecular target: Nuclear receptor ROR-gamma (Homo sapiens) (UniProt P51449); test: qHTS assay to identify small molecule antagonists of the retinoid-related orphan receptor gamma (ROR-gamma) signaling pathway (AID 1159521;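 note: CHO cells with doxycycline inducible ROR-gamma driving an RORE luciferase reporter; top concentration of the series differs between compounds; nearly all actives have a fitted effect of over 50% in size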)
How it was run: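 Tet-on ROR-gamma CHO cells with ROR response element-luciferase reporter; compounds added 2 hr before 1 uM doxycycline induction, then 16 hr at 37 C. Antagonism scored as decreased ONE-Glo luminescence.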

[7] = qHTS assay to identify small molecule agonists of the AP-1 signaling pathway (AID 1159526; calls by dose curve)
[8] = molecular target: Retinoic acid receptor RXR-alpha (Homo sapiens) (UniProt P19793); test: qHTS assay to identify small molecule agonists of the RXR signaling pathway (AID 1159527; calls by dose curve; note: nearly all actives have a fitted effect of over 35% in size)
How it was run: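 GeneBLAzer RXR-alpha-UAS-bla HEK 293T cells in 2% charcoal-stripped FBS medium were exposed to compounds for 16 hr at 37 C in agonist mode. Beta-lactamase reporter read as 460/530 nm FRET ratio after 2 hr substrate loading.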

[9] = qHTS assay to identify small molecule agonists of the RXR signaling pathway - cell viability counter screen (AID 1159529)
How it was run: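 RXR-alpha-UAS-bla HEK 293T cells in medium with 2% charcoal-stripped FBS were pre-incubated 5 hr, then compound-treated 16 hr at 37 C. Viability was read by CellTiter-Glo luminescence in the same wells as the beta-lactamase assay, with tetraoctyl ammonium bromide as positive control.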

[10] = qHTS assay to identify small molecule antagonists of the retinoid acid receptor (RAR) signaling pathway - cell viability counter screen (AID 1159551); note: nearly all actives have a fitted effect of over 35% in size
How it was run: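 C3RL4 cells were seeded overnight at 37 C, then treated with compounds plus 1 uM (final) retinol for 6 h at 37 C. Viability was read as ATP by CellTiter-Glo luminescence after 30 min at room temperature.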

[11] = qHTS assay to identify small molecule antagonists of the retinoic acid receptor (RAR) signaling pathway (AID 1159552; note: nearly all actives have a fitted effect of over 50% in size)
How it was run: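 Retinol signaling pathway inhibitors screened in C3RL4 RARE-luciferase reporter cells seeded overnight at 37 C, then compounds added with 1 uM (final) retinol as pathway substrate. After 6 hr at 37 C, luciferase luminescence read after 30 min at room temperature.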

[12] = qHTS assay to identify small molecule agonists of the vitamin D receptor (VDR) signaling pathway - cell viability counter screen (AID 743224)
How it was run: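 VDR-bla cells were preincubated 4 h at 37C/5% CO2, then exposed to compounds for 16 h. After the 2 h room-temperature bla FRET read, CellTiter-Glo was added to the same wells and luminescence read after 30 min.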

[13] = qHTS assay to identify small molecule agonists of the AP-1 signaling pathway - cell viability counter screen (AID 1159525; calls by dose curve; note: nearly all actives have a fitted effect of over 55% in size)
How it was run: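 Luminescent ATP readout (Cell Titer Glo, 30 min RT), normalised to DMSO and tetra n-octyl ammonium bromide controls. Cells were ME-180 AP-1-bla in 0.5% dialyzed FBS Opti-MEM, with a 5 h, 37 °C compound exposure.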

[14] = qHTS assay to identify small molecule agonists of the retinoic acid receptor (RAR) signaling pathway (AID 1159553)
How it was run: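 C3RL4 cells carrying a RARE luciferase reporter were plated overnight at 37 C, then exposed to compounds in DMSO for 6 hr at 37 C and 5% CO2. Luminescence was read 30 min after luciferase reagent addition at room temperature.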

Measured: Potency

Sequence of Retinoic acid receptor RXR-alpha (Homo sapiens) (P19793 whole entry, looked up): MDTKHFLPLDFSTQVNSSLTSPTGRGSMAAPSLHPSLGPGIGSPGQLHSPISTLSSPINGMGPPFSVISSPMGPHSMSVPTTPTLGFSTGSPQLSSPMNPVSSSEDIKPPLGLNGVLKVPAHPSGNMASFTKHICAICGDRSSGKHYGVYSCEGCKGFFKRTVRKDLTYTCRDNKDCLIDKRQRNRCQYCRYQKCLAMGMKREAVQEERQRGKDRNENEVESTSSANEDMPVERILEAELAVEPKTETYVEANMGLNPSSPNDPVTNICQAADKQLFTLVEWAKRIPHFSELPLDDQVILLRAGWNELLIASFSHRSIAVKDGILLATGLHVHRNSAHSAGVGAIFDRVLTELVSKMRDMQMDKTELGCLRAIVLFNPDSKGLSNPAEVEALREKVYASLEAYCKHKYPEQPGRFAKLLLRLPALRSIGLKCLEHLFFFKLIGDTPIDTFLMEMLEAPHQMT

C=C[Si](OC(C)=O)(OC(C)=O)OC(C)=O
not listed: [12] | [13] | [14]
inactive: all other assays above

CCOC(=O)CCC(=O)OCC
not listed: [13] | [14]
inactive: all other assays above

CCOC(=O)C1=NOC(c2ccccc2)(c2ccccc2)C1
not listed: [5]
inactive: all other assays above

CCC(=O)OCc1ccccc1
not listed: [11] | [14]
inactive: all other assays above

O=S(=O)(O)c1cccc2c(S(=O)(=O)O)cccc12
not listed: [11] | [13]
inactive: all other assays above

CCO[Si](OCC)(OCC)c1ccccc1
not listed: [11] | [14]
inactive: all other assays above

CCCCc1nc(Cl)c(CO)n1Cc1ccc(-c2ccccc2-c2nn[nH]n2)cc1
not listed: [11] | [14]
inactive: all other assays above

NC(=O)NC1N=C([O][Al])NC1=O (configuration not stated)
not listed: [11] | [13] | [14]
inactive: all other assays above

CC1=C(C/C=C(\C)CCC[C@H](C)CCC[C@H](C)CCCC(C)C)C(=O)c2ccccc2C1=O
not listed: [11] | [14]
inactive: all other assays above

CCCC[N+](C)(CCCC)CCCC
not listed: [11] | [13] | [14]
inactive: all other assays above

CCNC(=O)[C@@H]1CCCN1C(=O)[C@H](CCCN=C(N)N)NC(=O)[C@H](CC(C)C)NC(=O)CNC(=O)[C@H](Cc1ccc(O)cc1)NC(=O)[C@H](CO)NC(=O)[C@H](Cc1c[nH]c2ccccc12)NC(=O)[C@H](Cc1cnc[nH]1)NC(=O)[C@@H]1CCC(=O)N1 ([pGlu]HWSYGLRP-NHEt)
not listed: [13] | [14]
inactive: all other assays above

NC(=O)N[C@@H](CCC(=O)O)C(=O)O
not listed: [11] | [13] | [14]
inactive: all other assays above

NS(=O)(=O)Cc1noc2ccccc12
not listed: [11] | [13] | [14]
inactive: all other assays above

CC(CO)(CO)[N+](=O)[O-]
not listed: [11] | [13] | [14]
inactive: all other assays above

[O-][n+]1cccc(CO)c1
not listed: [11] | [14]
inactive: all other assays above

CC(C)(C#N)Nc1nc(Cl)nc(NC2CC2)n1
not listed: [11] | [14]
inactive: all other assays above

CC1=CC(=O)[C@H]2C[C@@H]1C2(C)C
not listed: [11] | [13] | [14]
inactive: all other assays above

CC(=O)NC(=O)c1ccccc1O
not listed: [11] | [13] | [14]
inactive: all other assays above

CCC(C(=O)NC(=O)NC(C)=O)c1ccccc1 (configuration not stated)
not listed: [11] | [14]
inactive: all other assays above

[K+]
not listed: [11] | [13] | [14]
inactive: all other assays above
